# Laboratory results published in PubChem BioAssay AID1159580 (chemical genetic matrix, 2015).
# Hit rate of the full screen: of about 5,500 compounds, about 2,000 (36%) were called active. Another 18% or so got no clear call; they are omitted. The list shows a part of the results. Values without a mark were called inactive. No stated cut-off is given here; in the data, active means normalized growth mostly below about 0.91 (no sharp cut-off); inconclusive means no clear call, values can overlap the other calls; inactive means mostly above about 0.92.
# Assay: chemical genetic growth profiling, strain panel (AID 1159580);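 further: tested at 20 µM; growth read once vehicle control cultures reached saturation at 30 °C; 1 = growth at the plate median or of vehicle wells; lower values mean less growth of the strain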
# Details: growth OD
structure (smiles),measurement,setting,value
CC[n+]1c(-c2ccccc2)c2cc(N)ccc2c2ccc(N)cc21,normalized growth,"S. cerevisiae deletion strains, locus YJR075W, strain HOC1, hits give low values",0.665 (active)
same,normalized growth,"S. cerevisiae deletion strains, locus YKL009W, strain mrt4, hits give low values",0.867 (active)
same,normalized growth,"S. cerevisiae deletion strains, locus YKL068W, hits give low values",0.881 (active)
same,normalized growth,"S. cerevisiae deletion strains, locus YKL085W, strain MDH1 (second series), hits give low values",0.882 (active)
same,normalized growth,"S. cerevisiae deletion strains, locus YKL085W, strain MDH1, hits give low values",0.882 (active)
same,normalized growth,"S. cerevisiae deletion strains, locus YKL160W, strain elf1, hits give low values",0.973
same,normalized growth,"S. cerevisiae deletion strains, locus YKL190W, strain CNB1, hits give low values",0.857 (active)
same,normalized growth,"S. cerevisiae deletion strains, locus YKR001C, strain vps1, hits give low values",0.929
same,normalized growth,"S. cerevisiae deletion strains, locus YKR026C, strain gcn3, hits give low values",0.955
same,normalized growth,"S. cerevisiae deletion strains, locus YKR091W, strain srl3, hits give low values",0.97
same,normalized growth,"S. cerevisiae deletion strains, locus YLL001W, strain dnm1, hits give low values",0.95
same,normalized growth,"S. cerevisiae deletion strains, locus YLL026W, hits give low values",0.97
same,normalized growth,"S. cerevisiae deletion strains, locus YLL041C, strain sdh2, hits give low values",0.972
same,normalized growth,"S. cerevisiae deletion strains, locus YLR027C, strain aat2, hits give low values",0.979
same,normalized growth,"S. cerevisiae deletion strains, locus YLR039C, strain RIC1, hits give low values",0.771
same,normalized growth,"S. cerevisiae deletion strains, locus YLR058C, strain SHM2, hits give low values",0.847 (active)
same,normalized growth,"S. cerevisiae deletion strains, locus YLR102C, strain apc9, hits give low values",0.942
same,normalized growth,"S. cerevisiae deletion strains, locus YLR113W, strain HOG1, hits give low values",0.831 (active)
same,normalized growth,"S. cerevisiae deletion strains, locus YLR221C, strain rsa3, hits give low values",0.936
same,normalized growth,"S. cerevisiae deletion strains, locus YLR258W, strain gsy2, hits give low values",0.968
same,normalized growth,"S. cerevisiae deletion strains, locus YLR262C, strain YPT6 (second series), hits give low values",1.01
same,normalized growth,"S. cerevisiae deletion strains, locus YLR262C, strain YPT6, hits give low values",0.755
same,normalized growth,"S. cerevisiae deletion strains, locus YLR268W, strain sec22, hits give low values",0.777 (active)
same,normalized growth,"S. cerevisiae deletion strains, locus YLR320W, strain mms22, hits give low values",0.872 (active)
same,normalized growth,"S. cerevisiae deletion strains, locus YLR330W, strain CHS5, hits give low values",0.886 (active)
same,normalized growth,"S. cerevisiae deletion strains, locus YLR342W, strain FKS1 (second series), hits give low values",0.86
same,normalized growth,"S. cerevisiae deletion strains, locus YLR342W, strain FKS1, hits give low values",0.987
same,normalized growth,"S. cerevisiae deletion strains, locus YLR357W, strain rsc2, hits give low values",1.04
same,normalized growth,"S. cerevisiae deletion strains, locus YLR370C, strain arc18, hits give low values",0.955
same,normalized growth,"S. cerevisiae deletion strains, locus YLR371W, strain rom2, hits give low values",0.917
same,normalized growth,"S. cerevisiae deletion strains, locus YLR384C, strain iki3, hits give low values",0.966
same,normalized growth,"S. cerevisiae deletion strains, locus YLR418C, strain cdc73, hits give low values",0.881
same,normalized growth,"S. cerevisiae deletion strains, locus YML016C, strain PPZ1, hits give low values",0.885 (active)
same,normalized growth,"S. cerevisiae deletion strains, locus YML032C, strain rad52, hits give low values",0.425 (active)
same,normalized growth,"S. cerevisiae deletion strains, locus YML120C, strain ndi1, hits give low values",0.96
same,normalized growth,"S. cerevisiae deletion strains, locus YML124C, strain tub3, hits give low values",0.932 (active)
same,normalized growth,"S. cerevisiae deletion strains, locus YMR058W, strain fet3, hits give low values",0.973
same,normalized growth,"S. cerevisiae deletion strains, locus YMR078C, strain ctf18, hits give low values",0.814 (active)
same,normalized growth,"S. cerevisiae deletion strains, locus YMR125W, strain sto1, hits give low values",0.98
same,normalized growth,"S. cerevisiae deletion strains, locus YMR129W, hits give low values",0.969
same,normalized growth,"S. cerevisiae deletion strains, locus YMR205C, strain PFK2, hits give low values",0.831 (active)
same,normalized growth,"S. cerevisiae deletion strains, locus YMR223W, strain ubp8, hits give low values",0.825 (active)
same,normalized growth,"S. cerevisiae deletion strains, locus YMR231W, strain pep5, hits give low values",0.986
same,normalized growth,"S. cerevisiae deletion strains, locus YMR307W, strain GAS1, hits give low values",0.714
same,normalized growth,"S. cerevisiae deletion strains, locus YNL067W, strain RPL9B, hits give low values",0.805 (active)
same,normalized growth,"S. cerevisiae deletion strains, locus YNL071W, strain lat1, hits give low values",0.868 (active)
same,normalized growth,"S. cerevisiae deletion strains, locus YNL153C, strain GIM3, hits give low values",0.888
same,normalized growth,"S. cerevisiae deletion strains, locus YNL183C, strain NPR1, hits give low values",0.878
same,normalized growth,"S. cerevisiae deletion strains, locus YNL209W, strain ssb2, hits give low values",0.96
same,normalized growth,"S. cerevisiae deletion strains, locus YNL233W, strain BNI4, hits give low values",0.841 (active)
same,normalized growth,"S. cerevisiae deletion strains, locus YNL248C, strain rpa49, hits give low values",0.858 (active)
same,normalized growth,"S. cerevisiae deletion strains, locus YNL250W, strain rad50, hits give low values",0.662 (active)
same,normalized growth,"S. cerevisiae deletion strains, locus YNL271C, strain bni1, hits give low values",0.909 (active)
same,normalized growth,"S. cerevisiae deletion strains, locus YNL298W, strain CLA4, hits give low values",0.881 (active)
same,normalized growth,"S. cerevisiae deletion strains, locus YNL307C, strain MCK1, hits give low values",0.855 (active)
same,normalized growth,"S. cerevisiae deletion strains, locus YNL322C, strain KRE1 (second series), hits give low values",0.919
same,normalized growth,"S. cerevisiae deletion strains, locus YNR049C, strain mso1, hits give low values",0.962
same,normalized growth,"S. cerevisiae deletion strains, locus YNR052C, strain pop2, hits give low values",0.885 (active)
same,normalized growth,"S. cerevisiae deletion strains, locus YOL006C, strain TOP1, hits give low values",0.64
same,normalized growth,"S. cerevisiae deletion strains, locus YOL012C, strain htz1",0.55
same,normalized growth,"S. cerevisiae deletion strains, locus YOL147C, strain pex11, hits give low values",0.898 (active)
same,normalized growth,"S. cerevisiae deletion strains, locus YOR001W, strain rrp6, hits give low values",0.857 (active)
same,normalized growth,"S. cerevisiae deletion strains, locus YOR061W, strain CKA2, hits give low values",0.876 (active)
same,normalized growth,"S. cerevisiae deletion strains, locus YOR069W, strain VPS5, hits give low values",0.891 (active)
same,normalized growth,"S. cerevisiae deletion strains, locus YOR070C, strain gyp1, hits give low values",0.967
same,normalized growth,"S. cerevisiae deletion strains, locus YOR080W, strain dia2, hits give low values",0.988
same,normalized growth,"S. cerevisiae deletion strains, locus YOR083W, strain WHI5, hits give low values",0.948
same,normalized growth,"S. cerevisiae deletion strains, locus YOR106W, strain vam3, hits give low values",0.966
same,normalized growth,"S. cerevisiae deletion strains, locus YOR136W, strain idh2, hits give low values",0.964
same,normalized growth,"S. cerevisiae deletion strains, locus YOR144C, strain elg1, hits give low values",0.906 (active)
same,normalized growth,"S. cerevisiae deletion strains, locus YOR184W, strain ser1, hits give low values",0.73 (active)
same,normalized growth,"S. cerevisiae deletion strains, locus YOR231W, strain MKK1, hits give low values",0.898
same,normalized growth,"S. cerevisiae deletion strains, locus YOR265W, strain rbl2, hits give low values",0.974
same,normalized growth,"S. cerevisiae deletion strains, locus YOR270C, strain vph1, hits give low values",0.856
same,normalized growth,"S. cerevisiae deletion strains, locus YOR290C, strain snf2, hits give low values",0.937
same,normalized growth,"S. cerevisiae deletion strains, locus YOR316C, strain cot1, hits give low values",0.933
same,normalized growth,"S. cerevisiae deletion strains, locus YPL051W, strain arl3, hits give low values",0.989
same,normalized growth,"S. cerevisiae deletion strains, locus YPL055C, strain LGE1, hits give low values",0.89
same,normalized growth,"S. cerevisiae deletion strains, locus YPL078C, strain atp4, hits give low values",1.02
same,normalized growth,"S. cerevisiae deletion strains, locus YPL106C, strain sse1, hits give low values",0.913
same,normalized growth,"S. cerevisiae deletion strains, locus YPL240C, strain hsp82, hits give low values",0.97
same,normalized growth,"S. cerevisiae deletion strains, locus YPL256C, strain CLN2, hits give low values",0.855
same,normalized growth,"S. cerevisiae deletion strains, locus YPR119W, strain clb2, hits give low values",0.925 (active)
same,normalized growth,"S. cerevisiae deletion strains, locus YPR141C, strain kar3, hits give low values",0.886 (active)
same,normalized growth,"S. cerevisiae deletion strains, locus YPR163C, strain tif3, hits give low values",0.781 (active)
same,normalized growth,"S. cerevisiae deletion strains, locus YPR167C, strain met16, hits give low values",0.864 (active)
same,normalized growth,"S. cerevisiae deletion strains, strain wtn01, hits give low values",0.795 (active)
same,normalized growth,"S. cerevisiae strains, strain wild type, hits give low values",0.854 (active)
